Screens (PubChem)
Rv3671c protease: inhibits the M. tuberculosis serine protease Rv3671c; P9WHR9; inhibition, % at 5.96 µM; actives 0.048% (n = 320,000); in the data active = inhibition above about 38%;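 also: extracellular domain of Rv3671c used as enzyme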
Mtb betalactam: beta-lactam sensitization of Mtb H37Rv; inhibition, % at 25 µM; actives 0.27% (n = 330,000); M. tuberculosis H37Rv growth with meropenem, percent inhibition; call rule not given here;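 also: growth measured after seven days incubation then overnight dye step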
FBA Mtb inh: inhibitors of M. tuberculosis fructose-bisphosphate aldolase; P9WQA3; purified M. tuberculosis FBA, fluorescence read-out; inhibition, % at 1 µM; actives 2.3% (n = 360,000); AID 588726; in the data active = inhibition above about 27%
Target sequence (P9WQA3 whole entry, looked up): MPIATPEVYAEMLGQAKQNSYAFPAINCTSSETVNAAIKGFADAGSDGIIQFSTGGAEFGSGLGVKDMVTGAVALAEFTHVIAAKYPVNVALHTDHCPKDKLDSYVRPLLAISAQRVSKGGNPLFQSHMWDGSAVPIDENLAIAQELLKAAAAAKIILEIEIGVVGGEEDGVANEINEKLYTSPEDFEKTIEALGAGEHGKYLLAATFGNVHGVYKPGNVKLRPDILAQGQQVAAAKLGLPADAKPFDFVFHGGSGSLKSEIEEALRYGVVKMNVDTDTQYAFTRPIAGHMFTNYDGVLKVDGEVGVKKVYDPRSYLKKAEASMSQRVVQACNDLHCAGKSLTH
GDH-TPI counter: GDH-TPI coupled enzyme inhibition counter-screen | inhibition, % at 4.8 µM | GDH-TPI coupled enzyme counterscreen, NADH absorbance | actives 1.2% (n = 360,000) | AID 588335; in the data active = inhibition above about 30%
FadD28 FP inh: inhibitors of Mycobacterium tuberculosis FadD28 bisubstrate binding. inhibition, % at 12.5 µM. FadD28 bisubstrate probe binding, fluorescence polarization. AID 588549. actives 0.22% (n = 360,000); in the data active = inhibition above about 8.5%, passing the limit was not always enough
UGM FP inh: inhibitors of M. tuberculosis UDP-galactopyranose mutase. inhibition, % at 10 µM. P9WIQ1. actives 0.06% (n = 320,000). purified UGM, fluorescence polarization probe displacement; in the data active = inhibition above about 10%, passing the limit was not always enough
Large screens that a line does not name were inactive. An excerpt weighted towards active compounds, which were near 3.7% of everything screened.

Cc1onc(-c2ccccc2Cl)c1C(=O)Nc1ccc(-c2cn3cccnc3n2)cc1	Mtb betalactam inconclusive, FBA Mtb inh active, GDH-TPI counter 31
CN(Cc1ccccc1)C(=O)c1ccc(NC(=O)Cc2ccc(NC(=O)C3CCCN(S(=O)(=O)c4cccc([N+](=O)[O-])c4)C3)cc2)cc1 (configuration not stated)	none (no result: Rv3671c protease, Mtb betalactam, UGM FP inh)
C/C(=N\NC(=O)c1ccccn1)c1ccc(Cl)cc1	none
CCn1c(O)c(N=Nc2ccc(Cl)c(C(=O)O)c2)c2ccccc21	GDH-TPI counter 35.0
COc1ccccc1NC=C1C(=O)OC(C)(C)OC1=O	GDH-TPI counter 47
CCN(C(=O)CN1CCC(C(=O)OC)CC1)c1c(N)n(Cc2ccccc2)c(=O)[nH]c1=O	none
NS(=O)(=O)c1ccc(N2N=C(c3ccccc3)CC2c2cccc(Br)c2)cc1 (configuration not stated)	FBA Mtb inh active (no result: Rv3671c protease, Mtb betalactam, UGM FP inh)
COc1ccc(NC(=O)C#Cc2ccccc2)cc1OC	GDH-TPI counter 34
Cc1onc(-c2ccccc2)c1C(=O)OCC(=O)Nc1ccccc1Cl	none (no result: Rv3671c protease, Mtb betalactam, UGM FP inh)
Cc1ccc(-n2nnnc2CNC(=O)C(=O)c2c[nH]c3ccccc23)cc1C	none (no result: Rv3671c protease, Mtb betalactam, UGM FP inh)
O=C(O)c1ccc(/C=N/NC(=S)NCCN2CCOCC2)cc1	GDH-TPI counter 46.3
CC(=O)NNC(=S)Nc1cc(S(=O)(=O)N(C)C)ccc1C	none
Cn1c(=O)c2cc(NC(=O)NCCc3cccs3)ccc2n1-c1ccc(C(C)(C)C)cc1	none (no result: Rv3671c protease, Mtb betalactam, UGM FP inh)
COc1cc(/C=N/NC(=O)c2cc(-c3ccccc3)nc3ccccc23)ccc1O	GDH-TPI counter 46
CCOc1cc(Br)cc(C(c2c(C(=O)O)[nH]c3ccccc23)c2c(C(=O)O)[nH]c3ccccc23)c1O	FadD28 FP inh 32.5
COc1ccc(C(=O)N2CCC2(C)C(=O)O)cc1C(F)(F)F (configuration not stated)	none (no result: Rv3671c protease, Mtb betalactam, UGM FP inh)
O=c1[nH]ncc(N/N=C\c2cccs2)c1Cl	GDH-TPI counter 36
Cc1cc(C(=O)NCc2ccc(S(N)(=O)=O)cc2)cs1	none
Clc1ccc2c(SCC3CO3)c3ccccc3nc2c1 (configuration not stated)	FBA Mtb inh 122 (no result: Rv3671c protease, Mtb betalactam, UGM FP inh)
O=C(COc1ccccc1O)NCCN1CCOCC1	none
COc1ccc(C2CC(c3ccccc3)=NN2c2ccc(S(N)(=O)=O)cc2)cc1OC (configuration not stated)	FBA Mtb inh active
N#Cc1cc2c(=O)n3ccccc3nc2n(Cc2ccco2)c1=NC(=O)c1ccco1	FBA Mtb inh 167.8
C=CCN(CC=C)Cc1cc(=O)oc2cc(C)c(Cl)cc12	none (no result: Rv3671c protease, Mtb betalactam, GDH-TPI counter, UGM FP inh)
N#Cc1c(C(F)(F)F)cc(-c2ccc(Cl)cc2)[nH]c1=O	FBA Mtb inh 177
O=C(c1ccc2c3c(cccc13)CC2)C1CCCN(C(=O)c2cc[n+]([O-])cc2)C1 (configuration not stated)	none
CCOC(=O)c1cc2ccc(OC(=O)c3ccco3)cc2oc1=O	FBA Mtb inh active
Cc1cc(=O)oc2c3c(cc(OCC(=O)NCC(=O)O)c12)OC(C)(C)CC3	FBA Mtb inh active
CN=Cc1nc(-c2ccccc2)oc1O	GDH-TPI counter 59.1
O=c1[nH]c(/C=C\c2cccc(O)c2)nc(O)c1[N+](=O)[O-]	GDH-TPI counter 34.7
Cc1ccc(NCCCn2ccc(NC(=O)OCc3ccccc3)nc2=O)cc1C	none (no result: Rv3671c protease, Mtb betalactam, UGM FP inh)
CCCc1c(C(=O)N/N=C/c2ccc(C)o2)nnn1-c1nonc1N	GDH-TPI counter 42.5 (no result: Rv3671c protease, Mtb betalactam, UGM FP inh)
Cc1ncc(CN2CCC(C(=O)Nc3ccc(Oc4cccnc4)cc3)CC2)cn1	none
O=C(COC(=O)c1cc(-c2cccs2)nc2ccccc12)NCc1ccco1	FBA Mtb inh 45.2
O=C(O)c1cc(-c2ccccc2)nc2nc(N3CCCCC3)sc12	none (no result: FBA Mtb inh, GDH-TPI counter, FadD28 FP inh)
CCOC(=O)COc1ccc2c(=O)cc(-c3ccccc3)oc2c1	none
COc1ccc(/C=N/Nc2nc3ccccc3[nH]2)cc1OC	none
CCOC(=O)c1c(-n2c(C)cc(C=C3C(=O)NC(=S)NC3=O)c2C)sc2c1CCCC2	GDH-TPI counter 32.3
CCCCNC(=O)CCC(=O)Nc1ccc2nc(N3CCN(C)CC3)cc(C)c2c1	none
O=c1oc2ccc3ccccc3c2c2c1SC(C(F)(F)F)C2 (configuration not stated)	none
Cc1c(N/C=C/C(=O)C(F)(F)F)c(=O)n(-c2ccccc2)n1C	none
Cc1cccc(/C=N/NC(=O)c2ccc3c(c2)OCCO3)c1O	none
